Experimental data from PubChem BioAssay AID1981 (Southern Research Specialized Biocontainment Screening …, 2009).
In all, about 2,200 compounds went through this assay and about 480 (22%) were called active. These entries were drawn from the full list. Potency and affinity values are given separately. Unmarked numbers belong to inactive results. How the calls were made is not given here.

Assay: S. Typhimurium GFP fluorescence modified counterscreen for PhoP regulon inhibitor project dose response (AID 1981);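 further: 0% = induced DMSO wells and 100% = uninduced wells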
Settings: 4 h; series mostly up to 150 µM; inhibition: at the top concentration

SMILES	inhibition
Nc1nnc(SCCOc2ccc(Br)cc2)s1	-21.9%
c1ccc(-c2cnn3nnnc3n2)cc1	15.6%
CC(C)CNC(=S)NC1CCCC1	0.61%
Cc1cc(/C=N/n2cnnc2)c(C)n1-c1ccc(OCc2ccc(F)cc2)cc1	-6.71%
COc1ccc(/C=C/c2nc3ccccc3n2Cc2ccccc2OC)cc1	-5.86%
COc1cccc(-n2c(N)c(C(=O)Nc3c(C)n(C)n(-c4ccccc4)c3=O)c3nc4ccccc4nc32)c1	24.6%
COc1cccc(NC(=S)N/N=C2\CC(C)(C)Oc3ccc(O)cc32)c1	-4.58%
CCc1cc2c(NCCC(=O)O)nc(C)nc2s1	-5.57%
CN1c2ccccc2C(O)=C(C(=O)Nc2ccccc2)S1(=O)=O	-25.7%
O=C(Nc1cccc2ccccc12)c1ccc(Cn2cc(Cl)cn2)cc1	-10.6%
Cc1cc(C)n(-c2nc(NCCN(C)C)c3c4c(sc3n2)CCCC4)n1	16.5%
Cc1ccc(-c2nnn(CC(=O)Nc3ccccc3-c3ccccc3)n2)c(-n2cnnn2)c1	-20.2%
N#Cc1ccc(COC(=O)c2ccc3c(=O)[nH]c(CN4CCOCC4)nc3c2)cc1	-16.6%
Cc1cc(C(C)c2ccccc2)c(O)c(CN2CCOCC2)c1C (centres undefined)	4.28%
c1ccc(COc2cccc(CN3CCN(c4ccccn4)CC3)c2)cc1	-14.2%
O=c1[nH]c(CN2CCCCC2)nc2ccccc12	-0.84%
CC1C(C#N)=C(N)OC2=C1C(=O)CCC2 (centres undefined)	1.35%
COc1ccc(C2C(C#N)=C(N)OC3=C2C(=O)CCC3)cc1Cn1cc([N+](=O)[O-])cn1 (centres undefined)	15.4%
CCN(CC)CCCn1c(=S)[nH]c2cc(OC)c(OC)cc2c1=O	-0.94%
Cn1c(CO)cnc1SCc1ccc([N+](=O)[O-])cc1	-0.6%
COc1ccccc1Nc1nc(-c2c(C)[nH]c3ccccc23)cs1	24.6%
CCc1ccc(OCC(=O)Nc2ccc(-c3cc4ccccc4oc3=O)c(OC)c2)cc1	2.11%
COc1ccc2oc(=O)cc(C)c2c1	11.9%

SMILES	inhibition
COc1ccc(S(=O)(=O)n2ccc(-c3ccc(OCCN(C)c4ccccn4)cc3)n2)cc1	-16.7%
NNC(=S)Nc1ccc(Cl)cc1	6.57%
OCCNc1ccc(Cl)cc1	-9.47%
Cc1ccc(S(=O)(=O)NC2c3cccc4cccc(c34)C2Sc2n[nH]c(N)n2)cc1 (centres undefined)	13.9%
Brc1ccc(-c2cnc3n2CCCC3)cc1	15.1%
CCCNC1=C(C)C(=O)C2=C(C1=O)C(COC(N)=O)[C@]1(OC)C3NC3CN21 (some centres undefined)	32.6%
Cc1ccc(S(=O)(=O)c2c(N)n(NC(=O)c3ccco3)c3nc4ccccc4nc23)cc1	-0.13%
O=C(c1cnsn1)N1CCN(c2ccccc2)CC1	-1.8%
COc1ccc(OC)c(C2C=C(C34CC5CC(CC(C5)C3)C4)NC(=S)N2)c1 (centres undefined)	-20%
O=C(c1[nH]ncc1-c1ccc(Cl)cc1)C1CO1 (centres undefined)	8.07%
O=C(CSCc1cccc(CSCC(=O)Nc2ccc3ccccc3c2)n1)Nc1ccc2ccccc2c1	-6.02%
c1ccc(CSc2nnc(-c3ccncc3)o2)cc1	1.56%
C=CCNc1nnc(Cl)c2ccccc12	-10.6%
S=C(NCc1ccncc1)Nc1ccc(Cl)c(Cl)c1	-1.3%
Cc1cc(-c2csc(NC(=O)c3ccccc3C(F)(F)F)n2)c(C)n1Cc1ccccc1	11.7%
Cc1ccc2[nH]c3c(NCc4ccco4)ncnc3c2c1	-2.75%
Oc1ccccc1Nc1nc(NCc2ccco2)c2ccccc2n1	-2.16%
c1ccc(CN2CCN(c3nc(NCc4ccco4)c4ccccc4n3)CC2)cc1	-2.02%
c1ccc(CNc2nc(N3CCN(Cc4ccccc4)CC3)nc3ccccc23)cc1	-6.01%
c1ccc(CNc2ncnc3ccccc23)cc1	-3.62%
c1coc(CNc2ncnc3ccccc23)c1	0%
Cc1cccc(C(=O)NC(NCc2ccco2)C(Cl)(Cl)Cl)c1 (centres undefined)	-6.57%
Cc1ccc(-c2nc(NCc3cccnc3)c3ccccc3n2)cc1	0.48%

SMILES	inhibition
O=C(c1ccccc1)N1CCN(c2ccc([N+](=O)[O-])c(NCc3ccco3)c2)CC1	0.28%
C/C(=N/NC(=O)Cc1cccn1C)c1ccccc1	3.18%
COc1ccc(NC(=O)CCNS(=O)(=O)c2ccc3c(c2)CCC(=O)N3)cc1	-0.32%
O=C(Nc1nccs1)c1cc(-c2ccco2)nc2ccccc12	-23.4%
Cc1cn([C@H]2C[C@H](N=[N+]=[N-])[C@@H](CO)O2)c(=O)[nH]c1=O	35.2% [at 75 µM]
COc1cccc(-c2nnc3sc(-c4ccc(C)cc4)nn23)c1	-9.25%
CN(CC(=O)N1CCN(c2ccccn2)CC1)S(=O)(=O)c1ccc2ccccc2c1	-4.15%
Cn1nnnc1SCC(=O)NC1CCCCC1	-10.9%
Nc1nnc(SCc2ccc(F)cc2Cl)s1	-15.6%
Cn1c(C(O)c2ccc(Br)cc2)nc(Cl)c1Cl (centres undefined)	-13.2%
CCC1C2CN(C(C)=O)CC=C2C(C#N)=C(N)C1(C#N)C#N (centres undefined)	6.02%
Clc1ccc(-n2ncc3c(NCc4cccs4)ncnc32)cc1	-17.4%
CCn1c(Cc2ccccc2)nnc1SCC(=O)Nc1nc(C)c(C)s1	0.1%
Nc1ccc2oc3ccccc3c2c1	16.8%
CCOc1cc(C2C(C(=O)OC)=C(C)N=C3SCCC(=O)N32)ccc1OC(C)=O (centres undefined)	-2.17%
CCCn1c(/N=C/c2ccc3c(c2)OCO3)nc2ccccc21	15.2%
Cc1ccc(NS(=O)(=O)c2ccccc2)c2c1CC(C)(C)O2	-8.98%
COc1ccc(NC(=O)C(Sc2nnc(-c3ccncc3)n2-c2ccccc2C)c2ccccc2)cc1Cl (centres undefined)	8.36%
CC(=O)Cn1cnc2sc(-c3ccccc3)cc2c1=O	4.67%
C/C(=N\Nc1nc2ccccc2[nH]1)c1cccs1	-5.9%
C/C(=N\Nc1nc2ccccc2[nH]1)c1ccc(Cl)s1	12.1%
O=S(=O)(c1ccc(N2CCCC2c2nc3ccccc3s2)nc1)N1CCOCC1 (centres undefined)	-16.8%
O=C(/C=C/c1cccs1)N1CCN(Cc2ccc3c(c2)OCO3)CC1	-9.81%

SMILES	inhibition
CC(C)(C)NS(=O)(=O)c1ccc(CCC(=O)N2CCOCC2)cc1	-7.62%
Cc1cc(C(=O)CSc2nnnn2C)c(C)n1-c1ccc2c(c1)OCCO2	-3.82%
COC(=O)c1c(C)oc2ccc(NS(=O)(=O)c3cccs3)cc12	-14.3%
Cc1cc(N/N=C/c2cccc(Cl)c2)nc(NCc2ccccc2)n1	-17.7%
C(=N\N1CCN(Cc2ccccc2)CC1)/c1cccnc1	-10.5%
O=C(Nc1cccc(Cl)c1)C1C2CCC3C(CCC21)C3(Cl)Cl (centres undefined)	-16.9%
O=C1CC(c2ccccc2)n2ncnc2N1 (centres undefined)	-7.51%
O=C(NC(NC(=S)Nc1ccc(Cl)cc1)C(Cl)(Cl)Cl)c1ccco1 (centres undefined)	-10.4%
Cc1onc(-c2ccccc2)c1C(=O)NC(=S)NNC(=O)c1ccc(O)cc1O	15.5%
FC(F)Oc1ccc(NC(=S)NCc2nc3ccccc3[nH]2)cc1	3.22%
CCn1c(N)[n+](CC(=O)Nc2ccc(SC(F)F)cc2)c2ccccc21	-16.1%
Cc1ccc2[nH]c3c(NCc4ccccc4)ncnc3c2c1	-12.9%
COC(=O)N1CCN(c2ccc(Cl)c(Cl)c2)CC1	-3.97%
Brc1ccc2nc3c(n2c1)CCCC3	10.4%
Cc1ccccc1Nc1nc(-c2sc(NC(=O)c3cccc(Cl)c3)nc2C)cs1	30.6%
CC(=O)Nc1ccc(C(=O)Nc2nc(-c3cc(C)n(Cc4ccccc4)c3C)cs2)cc1	-1.17%
CC(C)Cc1oc(C(=O)O)cc1CN	10.4%
Nc1nc(C2CCCCC2)cs1	-11.9%
CCN(CC(=O)Nc1ccc(N2CCOCC2)cc1)Cc1nc2ccccc2c(=O)[nH]1	-1.37%
COc1ccc(OC)c(/C=N/NC(=O)c2cc3c(OC)c(OC)ccc3[nH]2)c1	-13.9%
COc1ccc(OC)c(/C=N/NC(=O)Cc2nc3ccccc3[nH]2)c1	8.7%
C#CCOc1c(Cl)cc(/C=N/O)cc1OC	-8.22%
Cc1nn(-c2ncc(C(F)(F)F)cc2Cl)c(=O)n1-c1cccc(Cl)c1	-20.8%

SMILES	inhibition
Cc1ccc(C)n1-c1cccc(N)c1	8.69%
O=S1(=O)CC(O)C(Nc2ccccc2Cl)C1 (centres undefined)	0.99%
COc1ccccc1NC(=O)Cn1nnc(-c2ccccc2NC(=O)c2cccs2)n1	-1.7%
Fc1cc(Br)ccc1NC(=S)Nc1ccccc1	-7.83%
CCN(CC)S(=O)(=O)c1cccc(NC(=O)Nc2cccc(C(F)(F)F)c2)c1	4.19%
COC(=O)Cc1ccc(NC(=S)N2CCN(c3ccc(F)cc3)CC2)cc1	12.2%
O=S(=O)(Nc1ccc2ccccc2c1)c1ccccc1	-3.83%
Cc1scc(C(=O)O)c1-c1c(C(=O)O)csc1C	-5.12%
O=C(c1ccccc1)c1nc2ccccc2n(CCCn2c(=O)c(C(=O)c3ccccc3)nc3ccccc32)c1=O	10.8%
CCCn1c(NCc2c[nH]c3ccccc23)nc2ccccc21	-16.7%
CCC(C)N1C(=O)/C(=C/c2ccc3c(c2)CCN3CCCCl)C(=O)NC1=S (centres undefined)	11.6%
COc1ccc(-n2c(=O)c3ccccc3n(CC(=O)Nc3cc(C)on3)c2=O)cc1OC	-6.76%
CCn1c2ccccc2c2cc(NC(=O)COc3ccccc3)ccc21	-7.07%
CCCSc1nc(N2CCCC2)c2c(c1C#N)CC(C)(C)OC2	3.09%
c1nc(N2CCC3(CC2)OCCO3)c2c3c(sc2n1)CCCC3	-0.83%
C=CCc1ccccc1OCC(O)CN1CCN(CCN2C(=O)c3cccc4cccc(c34)C2=O)CC1 (centres undefined)	8.96%
COc1ccc([N+](=O)[O-])cc1N(CC(O)Cn1nnc2ccccc21)S(=O)(=O)c1ccc(C)cc1 (centres undefined)	8.93%
Cc1ccc(/C(O)=C2\C(=O)C(=O)N(CC(C)O)C2c2cccc(F)c2)cc1 (centres undefined)	-24.2%
COc1ccc(C2CC(c3ccccc3)=NN2C(=O)COC(=O)c2cccnc2)cc1 (centres undefined)	-4.41%
CCOC(=O)/C=C1\SCC(=O)N1CC(=O)NC1CCCCC1	5.36%
COC(=O)c1ccc2c(=O)n(CCN3CCOCC3)c(SCC(=O)C(C)(C)C)nc2c1	-14.9%
Cc1nn(-c2ccccc2)c(N2CCCC2)c1/C=N/Nc1ccc(S(N)(=O)=O)cc1[N+](=O)[O-]	38%
